SMILES strings stand for the structures. In all, about 2,300 compounds went through this assay and about 790 (34%) were called active. No rule for the calls is given here. The list shows a part of the results. Measured potencies and affinities stand elsewhere.

The nature of this assay: THP-1 cell cytotoxicity, dose response, cytotoxicity control for non-replicating M. tuberculosis project (AID 489025). The conditions noted are these: THP-1 cell viability; series mostly up to 40 µM.
In the case of `O=C(COc1cccc2ccccc12)Nc1nc2ccccc2[nH]1`, the compound was classed as inactive. Take `CCCN(Cc1nnc(-c2ccccc2Cl)o1)C(=O)c1cc([N+](=O)[O-])cc([N+](=O)[O-])c1`: the result was inactive. Next, `COc1ccc(CCOC(=O)c2ccc(N)c([N+](=O)[O-])c2)cc1`: “inactive”; `Cc1ccc(OCC(=O)Nc2ccc([N+](=O)[O-])cc2)cc1`: “inactive”.

Regarding `COc1ccc(C(=O)COC(=O)COc2ccc(C)c(C)c2)cc1`, the result was inactive. In the case of `CC(C)CN(Cc1c(O)ccc2ccccc12)CC(C)C`, the result was inactive. Turning to `Cn1c(=O)c2c(=O)cc(NNC(=O)CC#N)[nH]c2n(C)c1=O`, the compound was classed as inactive. The entry for `O=C(C/C=N\OCc1ccc([N+](=O)[O-])cc1)Nc1ccccc1` is “inactive”; for `CN(CC(=O)Nc1ccc(Cl)cc1)C1CCCCC1` it is “inactive”. Next, `Cc1ccc(CO/N=C/c2c(O)cc(C)oc2=O)cc1`: “inactive”; `CS(=O)(=O)Nc1cccc2cccnc12`: “inactive”; `Cc1cc(C)n2nc(S(=O)(=O)Nc3c(Cl)cccc3Cl)nc2n1`: “inactive”. Turning to `CCSc1nc(O)c(C2OC(=O)c3c2ccc(OC)c3OC)c(=O)n1-c1ccccc1` (stereo not given), the call was inactive.

With `COc1cc(/C=C/c2ccc3c([N+](=O)[O-])cccc3n2)ccc1OCC(=O)O`, the outcome was inactive. `COc1cc(C=O)ccc1OCCCCOc1ccccc1[N+](=O)[O-]`: the result was inactive. The entry for `C=CCN(CC=C)CC(=O)Nc1ccc(S(N)(=O)=O)cc1` is “inactive”; for `O=C(OCc1ccc([N+](=O)[O-])cc1)c1ccc2ccccc2n1` it is “inactive”.

`N#CC(C(=O)Nc1ccccc1)=C1Nc2ccccc2N1`: the call was inactive. The entry for `CSCCC(=O)N1CCCC(CNC(=O)c2ccc(-c3ccccc3)cc2)C1` (stereo not given) is “inactive”. The entry for `Cc1[nH]n(S(=O)(=O)Cc2ccccc2)c(=O)c1N=Nc1ccccc1Cl` is “inactive”; for `O=C(N/N=C/C=C/c1ccccc1)c1ccncc1` it is “inactive”. With `O=C(NN=C(Cc1ccccc1)Cc1ccccc1)c1ccncc1`, the compound was classed as inactive. Consider `CN1/C(=C\C=N\NC(=O)c2cccnc2)C(C)(C)c2ccccc21`, for which the compound was called inactive. As to `CCOC(=O)N1CCC(NC(=O)C2CCN(c3nc(-c4ccc(OC)cc4)no3)CC2)CC1`, the outcome was inactive. Next, `CCOC(=O)C1CCCN(Cc2nc(Cc3ccccc3Cl)no2)C1` (stereo not given): “inactive”; `CCCNC(=O)OCC12CC3CC(CC(C3)C1)C2`: “inactive”.

With `O=C(CCCOc1ccccc1)OCn1nnc2ccccc2c1=O`, the outcome was inactive.

As for `COc1ccccc1N1CCN(C(=O)CCn2c(=O)[nH]c3ccsc3c2=O)CC1`, the outcome was inactive.

With `Cc1ccc(C(=O)COC(=O)c2cccs2)cc1`, the result was inactive.

Take `Cc1ccc(C(=O)CCC2CCCC2=O)cc1` (stereo not given): the compound was called inactive. The entry for `COc1ccc(-c2[nH]ncc2CN2CCCCCCC2)c(OC)c1` is “inactive”; for `CC(C)Cc1cc(C(=O)Nc2ccc(F)cc2F)no1` it is “inactive”; for `O=C(Nc1ccc(F)cc1F)c1cc2ccccc2oc1=O` it is “inactive”. In the case of `O=C(COc1ccc(-c2ccccc2)cc1)Nc1cccnc1`, the compound was classed as inactive.

Take `CCCNC(=O)NC(=O)COc1ccc(-c2ccc(C#N)cc2)cc1`: the call was inactive.

Turning to `O=C(NC(=S)Nc1ccc(F)cc1)C1CCCCC1`, the compound was called inactive. Next, `CC1=CN2C(=N)/C(=C/c3ccc([N+](=O)[O-])o3)C(=O)N=C2S1`: “inactive”; `CN(/N=C/c1ccc([N+](=O)[O-])o1)c1ccccc1`: “inactive”; `CC(C)[C@H](NC(=O)c1ccc(Br)cc1)C(=O)NC1CCCCC1`: “inactive”. As for `COc1ccc(CCNc2nc(-c3ccccn3)cs2)cc1OC`, the outcome was inactive.

As for `c1ccc(Nc2nc(-c3ccccn3)cs2)cc1`, the call was inactive. Next, `CN1CCN(c2cc3c(cc2F)c(=O)c(C(=O)O)cn3CCF)CC1`: “inactive”; `S=C1NC2(CCCC2)N=C1c1ccccc1`: “inactive”. Consider `CCOC(=O)c1csc(-c2snnc2C)n1`, for which the result was inactive. The entry for `COC(=O)COc1cccc(NC(=O)c2ccc(Cl)cc2)c1` is “inactive”; for `COc1ccc(COC(=O)CCNC(=O)c2ccc(Cl)cc2)cc1` it is “inactive”. Next, `CC(C)N1CCc2c(sc(NC(=O)CCS(=O)(=O)c3ccccc3)c2C#N)C1`: “inactive”; `CNC(=O)COC(=O)c1ccc(-c2nc3ccccc3s2)s1`: “inactive”. For `O=C(COc1ccc2ccccc2c1)NNC(=O)c1cccs1`, the result was inactive. The entry for `Clc1cccc(CNCCNCc2cccc(Cl)c2)c1` is “inactive”. With `Cc1cc(Cl)ccc1OCCCC(=O)NO`, the compound was classed as inactive. For the compound `CC(Cc1cccs1)NC(=O)c1cccc(Cl)c1` (stereo not given), the compound was classed as inactive.

Take `Cc1ccc(NC(=O)COc2ccc3c(c2)CCC3)nc1`: the compound was classed as inactive. On to `CCOC(=O)COc1cc(O)c2c(=O)cc(-c3ccccc3)oc2c1`, for which the compound was classed as inactive. Take `COc1ccc(N2C(=O)C(F)(F)C2c2cccc(F)c2)cc1` (stereo not given): the outcome was inactive. For the compound `NC(=O)N/N=C\c1cc(Br)ccc1O`, the outcome was inactive. Next, `COC(=O)COc1cccc(/C=N/NC(=O)CCSc2ccccc2)c1`: “inactive”; `Cc1cc(C(=O)N/N=C/c2cccc(Cl)c2Cl)no1`: “inactive”. Consider `COCCNC(=O)CC(=O)N/N=C/c1cccc(C(=O)OC)c1`, for which the outcome was inactive.

Take `Clc1ccccc1CSc1nnc([C@@H]2CCCN2)o1`: the result was inactive. Next, `O=C(COC(=O)CCc1c[nH]c2ccccc12)Nc1ccc([N+](=O)[O-])cc1`: “inactive”; `CC1N(C)c2cccc3cccc(c23)N1C`: “inactive”. The entry for `COC(=O)c1cccc(COC(=O)c2cc3ccccc3oc2=O)c1` is “inactive”. The entry for `Cc1cc(Cl)ccc1NNC(=O)c1c(C)noc1C` is “inactive”; for `O=C(NN=C1C2CC3CC1CC(Cl)(C3)C2)c1cccs1` it is “inactive”. Consider `Clc1cccc(/C=N\Nc2nccs2)c1`, for which the result was inactive. Next, `O=C(NNc1nc2ccccc2s1)Nc1ccc(F)cc1`: “inactive”.

For the compound `O=C(N/N=C/C=C/c1ccccc1[N+](=O)[O-])c1ccncc1`, the result was inactive. Next, `O=C(COc1ccccc1)NNc1nc2ccccc2s1`: “inactive”.

In the case of `O=[N+]([O-])c1cc(N=Nc2ccc3ccccc3c2)ccc1O`, the compound was called inactive. In the case of `Cc1cccc(N2CCN(Cc3ccc([N+](=O)[O-])o3)CC2)c1C`, the outcome was inactive. Next, `CCCCOC(=O)c1ccc(NC(=O)c2nn(C)cc2Br)cc1`: “inactive”. Regarding `O=C(N/N=C/c1ccc[nH]1)c1ccncc1`, the compound was classed as inactive. Next, `O=C1NCC(O)=C1C=Nc1ccccc1O`: “inactive”; `Cc1[nH]nc2c1C(c1ccc(-c3ccc(Cl)cc3)o1)C(C#N)=C(N)O2` (stereo not given): “inactive”.

For `Cc1ccc(NCCC(=O)c2cccs2)cc1Cl`, the call was inactive. Consider `Nc1ccccc1Nc1ccccc1`, for which the call was inactive. For the compound `CC1(C)CC(=O)C=C(Nc2ccccc2N)C1`, the outcome was inactive. Next, `CSCCOC(=O)COc1ccc(/C=N/NC(=O)c2c(Cl)cnn2C)cc1`: “inactive”; `CCOC(=O)CC(NS(=O)(=O)Cc1ccccc1)c1ccc(C)cc1` (stereo not given): “inactive”; `CCCCC1CCC(C(=O)Nc2ccc(S(=O)(=O)Nc3nccs3)cc2)CC1` (stereo not given): “inactive”. Next, `COC(=O)COc1ccc(S(=O)(=O)N2CCCCCC2)cc1`: “inactive”. As to `CC1(C)Oc2ccc(NC(=O)C3COc4ccccc4O3)cc2O1` (stereo not given), the compound was classed as inactive. On to `CCc1nnc(NC(=O)c2cc3ccccc3oc2=O)s1`, for which the result was inactive. In the case of `CC(C)(C)NC(=O)c1ccc(NC(=O)c2ccccc2-c2ccccc2C(=O)O)cc1`, the outcome was inactive. With `COC(=O)COc1ccc2c(=O)c(-c3ccccc3OC)coc2c1`, the result was inactive.

As to `O=C(COC(=O)c1cc2ccccc2oc1=O)Nc1ccc(F)cc1F`, the outcome was inactive.

In the case of `O=C(CCSc1ccc(Cl)cc1)NC1CCCC1`, the call was inactive.

`CCc1ccc(NC(=O)COc2ccc3c(c2)OCO3)cc1`: the compound was called inactive.

Consider `COc1ccc(C(=O)COC(=O)CCC(=O)c2cccs2)cc1`, for which the compound was classed as inactive. The entry for `Cc1nc(C(=O)Nc2ccccc2)sc1C(=O)Nc1ccccc1` is “inactive”. The entry for `CC1=CC2=NC(=O)/C(=C\c3ccc(OC(=O)c4ccco4)cc3)C(=N)N2O1` is “inactive”; for `CCOC(=O)c1ccc(COC(=O)c2cc3ccccc3oc2=O)o1` it is “inactive”.

Turning to `Cc1cccc(OCC(=O)NNC(=O)c2cc3ccccc3oc2=O)c1`, the compound was classed as inactive.

On to `COc1cccc(OCC(=O)NNC(=O)C(=O)Nc2cccc(C)c2)c1`, for which the compound was called inactive. Next, `O=c1oc(-c2ccccc2[N+](=O)[O-])nc2ccccc12`: “inactive”; `CCOc1ccc(C(=O)Nc2ccc(N3CCN(C)CC3)cc2)cc1Br`: “inactive”; `O=C(NC1=NCCS1)c1ccc(-c2ccc(Cl)cc2)o1`: “inactive”. Next, `O=C(NNC(=O)c1ccccc1F)c1ccc(-c2ccc(Cl)cc2)o1`: “inactive”; `NC(=O)c1ccc(-c2ccc(Br)cc2)o1`: “inactive”.

Take `CC(=O)N1CCN(c2cc3c(cc2F)c(=O)c(C(=O)O)cn3C2CC2)CC1`: the result was inactive.

With `CCCCn1c(O)c(/C=C2/C=CC=N2)c(=O)[nH]c1=O`, the compound was classed as inactive. The entry for `COC(=O)C(O)(c1ccc(NC(=S)NC(=O)c2ccccc2)cc1)C(F)(F)F` (stereo not given) is “inactive”. Take `CCOC(=O)CCSc1n[nH]c(=S)s1`: the compound was called inactive. Consider `COC(=O)CN(C#N)c1nc(N(C)C)nc(N(C)C)n1`, for which the compound was classed as inactive. Take `Cc1ccc2nc3c(c(N)c2c1)CCN3c1ccccc1`: the outcome was inactive. Next, `O=C(c1cc([N+](=O)[O-])cc([N+](=O)[O-])c1)N(Cc1nnc(-c2ccccc2Cl)o1)C1CC1`: “inactive”; `O=C(COc1ccc2ccccc2c1)N/N=C/c1ccccn1`: “inactive”; `CCn1cc(/C=N\NC(=O)c2ccc(F)cc2)cn1`: “inactive”. The entry for `O=C(COc1ccccc1)Nc1ccc(F)cc1` is “inactive”; for `COc1ccc(C(=O)Nc2ccccc2C(=O)N/N=C/c2ccco2)cc1` it is “inactive”; for `COc1ccc(C2=NC(=O)/C(=C\c3cc(OC)c(OC)c(OC)c3)O2)cc1` it is “inactive”. Take `CSc1nnc(Cc2ccc3c(c2)OCO3)o1`: the call was inactive.

For `Oc1ccccc1-c1nnc(COc2ccccc2)o1`, the outcome was inactive. Turning to `Cc1ccc(-c2nnc(-c3ccccc3)o2)cc1`, the outcome was inactive. `Cc1cc(C)cc(NC(=O)CCc2ccc(C)o2)c1`: the compound was called inactive. `Cn1c(=O)c(Oc2ccc(F)cc2)c(O)c2ccccc21`: the result was inactive. With `Nc1nnc(SCCCC(=O)c2ccc(Br)cc2)s1`, the compound was called inactive. The entry for `CC(C)(C)c1cc(CN2CCC(O)CC2)cc(C(C)(C)C)c1O` is “inactive”; for `Cc1cc(C(=O)NNc2cc(Cl)ccc2Cl)no1` it is “inactive”.

The values above are taken from PubChem BioAssay AID489025 (Southern Research Specialized Biocontainment Screening …, 2010).
